Among the test systems are HT29 colon; SNB-75 CNS; SNB-19 CNS; U251 CNS; PC-3 prostate; SK-MEL-5 melanoma; UACC-62 melanoma; LOX IMVI melanoma; SK-MEL-28 melanoma; SK-MEL-2 melanoma.
What all share (assay): NCI-60 one-dose screen, 48 h (100 = growth as untreated, 0 = no growth, -100 = all killed)
Conditions in all cases: 10 µM

Compounds without any hit were thinned out: in the full panel of roughly 83,000, 20% have a hit.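 Interpretation: 100, growth as untreated; towards 0, rising growth inhibition; 0, no net growth; 0 to -100, cell death. Compounds scoring below 10 were considered active.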 Unmarked numbers belong to inactive results. The source made the active and inactive calls.

Take `COc1ccc(NC(=O)Cc2nc3nc4sc(C)c(C)c4c(=O)n3[nH]2)cc1`: the growth was 94.1% in the assay on HT29 colon; 101% in the assay with SNB-75 CNS; 105% in the assay with SNB-19 CNS; 91.2% in the assay on U251 CNS; 95.9% with PC-3 prostate; 86.7% in the assay on SK-MEL-5 melanoma. Moreover, the growth with UACC-62 melanoma was 107%; in the assay with LOX IMVI melanoma, 89.7%; in the assay on SK-MEL-28 melanoma, 115%; in the assay with SK-MEL-2 melanoma, 103%.
`O=C(N/N=C/c1ccccc1)C(Oc1ccccc1)c1ccccc1` (stereo not given): the growth with HT29 colon was 100%; in the assay on SNB-75 CNS, 83.9%; in the assay on SNB-19 CNS, 94.6%; in the assay with U251 CNS, 106%; with PC-3 prostate it was 90.6%; with SK-MEL-5 melanoma, 93.5%. In addition, the growth in the assay on UACC-62 melanoma was 74.9%; in the assay with LOX IMVI melanoma it was 90.1%; in the assay with SK-MEL-28 melanoma, 93.6%; in the assay on SK-MEL-2 melanoma it was 120%.
Regarding `COc1ccc2c(c1)[n+]([O-])c(C#N)c(NC(=O)c1ccco1)[n+]2[O-]`, the growth in the assay with HT29 colon is 101%; in the assay with SNB-75 CNS it was 110%; with SNB-19 CNS it was 95.6%; in the assay with U251 CNS, 98.5%; with PC-3 prostate it was 179%; in the assay with SK-MEL-5 melanoma, 79.3%. Besides, the growth is 98.2% in the assay on UACC-62 melanoma, 95.1% in the assay on LOX IMVI melanoma, 120% in the assay with SK-MEL-28 melanoma and 101% in the assay with SK-MEL-2 melanoma.
For the compound `Cc1cc(=O)[nH]c(N/N=C/c2ccccc2O)n1`, the growth was 46.1% in the assay on HT29 colon; 89% with SNB-75 CNS; 76.9% in the assay with SNB-19 CNS; 45.9% with U251 CNS; 67.4% with PC-3 prostate; 90.8% with SK-MEL-5 melanoma. Also, the growth was 92.3% with UACC-62 melanoma, 59.5% in the assay with LOX IMVI melanoma, 86.3% with SK-MEL-28 melanoma and 73.9% in the assay on SK-MEL-2 melanoma.
`CCCCOC(=O)Oc1ccc(C(=O)Oc2ccc(OCC)cc2)cc1`: the growth in the assay on HT29 colon is 108%; in the assay with SNB-75 CNS it was 111%; in the assay on SNB-19 CNS it was 102%; in the assay with U251 CNS, 88.9%; with PC-3 prostate, 93.2%; in the assay on SK-MEL-5 melanoma, 102%. Also, the growth was 104% in the assay with UACC-62 melanoma, 96.3% in the assay with LOX IMVI melanoma, 109% in the assay on SK-MEL-28 melanoma and 112% in the assay on SK-MEL-2 melanoma.
Regarding `Nc1c(C(=O)Nc2ccccc2Cl)sc2nc3c(cc12)C(=O)CCC3`, the growth with HT29 colon is 40.2%; with SNB-75 CNS it was 52.4%; in the assay on SNB-19 CNS, 51.1%; in the assay on U251 CNS, 73.3%; with PC-3 prostate, 37.1%; in the assay on SK-MEL-5 melanoma it was 32.5%. Also, the growth in the assay with UACC-62 melanoma was 47.1%; in the assay with LOX IMVI melanoma it was 55%; in the assay on SK-MEL-28 melanoma, 57.7%; in the assay on SK-MEL-2 melanoma, 35.4%.
Turning to `O=C(Nc1ccncc1)C(=O)c1cn(S(=O)(=O)c2cccc3ccccc23)c2ccccc12`, the growth was 42.7% in the assay on HT29 colon; 76.5% with SNB-75 CNS; 80.5% in the assay with SNB-19 CNS; 80.7% in the assay with U251 CNS; 68.5% in the assay with PC-3 prostate; 68% with SK-MEL-5 melanoma. In addition, the growth in the assay with UACC-62 melanoma was 63.7%; in the assay with LOX IMVI melanoma, 61.5%; with SK-MEL-28 melanoma, 95.3%; with SK-MEL-2 melanoma it was 68.2%.
As to `O=C(O)CC(Cl)C(Cl)CC(=O)O` (stereo not given), the growth is 101% with HT29 colon; 103% with SNB-75 CNS; 103% in the assay on SNB-19 CNS; 98.6% with U251 CNS; 98.1% with PC-3 prostate; 108% in the assay on SK-MEL-5 melanoma. For the same compound, the growth in the assay with UACC-62 melanoma is 100%; in the assay on LOX IMVI melanoma it was 94%; in the assay on SK-MEL-28 melanoma, 107%; with SK-MEL-2 melanoma, 107%.
With `Nc1ncn([C@@H]2O[C@H](CO)[C@@H](O)[C@H]2O)c(=O)n1`, the growth with HT29 colon was 19.9%; in the assay with SNB-75 CNS it was 20.3%; in the assay on SNB-19 CNS, 46.6%; with U251 CNS, 19.6%; with PC-3 prostate, 31%; in the assay on SK-MEL-5 melanoma it was 48.3%. Also, the growth with UACC-62 melanoma was 12.5%; in the assay with LOX IMVI melanoma, -9.93% (active); with SK-MEL-28 melanoma it was 34.8%; with SK-MEL-2 melanoma, -21.5% (active).
Consider `c1ccc([I+]c2ccccc2)cc1`, for which the growth was 31.4% with HT29 colon; 63.6% with SNB-75 CNS; 85.5% in the assay with SNB-19 CNS; 70.9% with U251 CNS; 69.8% in the assay on PC-3 prostate; 55.7% with SK-MEL-5 melanoma. Also, the growth was 106% in the assay on UACC-62 melanoma, 43.1% in the assay on LOX IMVI melanoma, 87.4% in the assay with SK-MEL-28 melanoma and 55.3% in the assay with SK-MEL-2 melanoma.
For `COc1cc(C)ccc1C(=O)c1ccc(C)cc1OC`, the growth is 2.74% (active) in the assay on HT29 colon; 8.51% (active) with SNB-75 CNS; 43.4% with SNB-19 CNS; 18.3% in the assay on U251 CNS; 17.6% in the assay on PC-3 prostate; 25.9% in the assay with SK-MEL-5 melanoma. Also, the growth in the assay on UACC-62 melanoma is 42.3%; in the assay on LOX IMVI melanoma, 31.5%; in the assay on SK-MEL-28 melanoma, 58.5%; with SK-MEL-2 melanoma it was 17.2%.

The record behind these values is PubChem BioAssay (NCI).
